Laboratory results published in PubChem BioAssay AID492993 (Johns Hopkins Ion Channel Center, 2010).
In all, about 4,900 compounds went through this assay and about 200 (4.1%) were called active.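 The calls were made as follows: active = thallium signal drop more than 5 SD beyond the mean of the no-compound control wells, seen in both duplicate plates; inactive = the rest.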 Not all results are given here.

Molecular target: Inward rectifier potassium channel 2 (Mus musculus) (UniProt P35561)
Test: mouse Kir2.1 channel inhibition, confirmation, selectivity assay for KCNK9 modulator project, cell-based, HEK293, thallium flux (AID 492993);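 as to inhibition: signal is fluorescence rise after thallium addition divided by baseline fluorescence; plate controls were assay buffer only for no effect and full block by chlorpromazine control for full effect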
Details: Kir2.1 cells, FluxOR thallium flux fluorescence, at 10 µM; active compounds read high

Inward rectifier potassium channel 2 (Mus musculus), sequence (P35561 whole entry, looked up): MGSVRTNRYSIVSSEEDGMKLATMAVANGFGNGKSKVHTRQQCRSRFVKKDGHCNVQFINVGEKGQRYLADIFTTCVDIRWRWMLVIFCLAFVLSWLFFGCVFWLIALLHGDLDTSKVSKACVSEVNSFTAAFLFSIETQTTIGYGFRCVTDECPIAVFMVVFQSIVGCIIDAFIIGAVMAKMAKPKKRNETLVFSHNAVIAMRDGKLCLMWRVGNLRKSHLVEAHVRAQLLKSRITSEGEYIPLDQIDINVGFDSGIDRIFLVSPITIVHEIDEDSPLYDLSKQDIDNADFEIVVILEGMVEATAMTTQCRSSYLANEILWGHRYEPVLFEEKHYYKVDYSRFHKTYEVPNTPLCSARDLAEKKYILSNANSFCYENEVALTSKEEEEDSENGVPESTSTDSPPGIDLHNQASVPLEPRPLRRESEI

inhibition, inactive:
CCc1cccc(C)c1N(C(=O)Cn1c(CO)nc2ccccc21)C(C)COC (centres undefined)
Cc1ccc(-c2csc(NCCc3nc4cc(Cl)c(Cl)cc4n3CCOCCO)n2)cc1
COc1ccc(/C=C2\CCc3ccccc3C2=O)c(OC)c1OC
CCCCN(CC)C(=O)C1CCCN(S(=O)(=O)c2cccc3nsnc23)C1 (centres undefined)
Cc1onc(-c2ccc(Cl)cc2)c1-c1ccnn1S(=O)(=O)c1ccc(Cl)cc1
COC(=O)c1cccc(C(=O)N2CCCC(Nc3ccc4c(c3)OCCO4)C2)c1 (centres undefined)
COc1ccc(-c2noc(CSc3ccc(C)cc3)n2)cc1
Clc1ccc(COn2c(-c3ccc(Cl)cc3Cl)nc3ncccc32)cc1
Clc1cccc(-c2nc3nc4ccccc4nc3n2Cc2ccco2)c1
Cc1ccc(SCC(=O)c2cc(C)c(OC(=S)N(C)C)c(C)c2)cc1
C=CCOc1ccc(/C=N/NC(=O)C(C)Sc2ccccn2)cc1OCC (centres undefined)
Cc1cc(Oc2ccc(Cl)cc2)nc(SCC(=O)c2ccccc2)n1
CC1CCN(C(=S)c2ccc(-c3ccc(Cl)cc3Cl)o2)CC1
CCOc1ccc(CN(Cc2ccco2)C(c2cccs2)c2nnnn2C(C)(C)C)cc1 (centres undefined)
Cc1ccc(OCc2cc(C(=O)N(C)CCc3ccccc3)no2)cc1C
CC1(C)CC(=O)CC2(C1)NCC(c1ccccc1Cl)c1c2[nH]c2ccccc12 (centres undefined)
Cc1ccccc1CSCCNC(=O)c1ccc(N(C)S(=O)(=O)c2ccccc2)cc1
COc1ccc([N+](=O)[O-])cc1-c1nc2ccccc2nc1-c1ccccc1
COc1cccc(NC(=S)N(CCc2c(C)[nH]c3ccccc23)Cc2ccco2)c1
CCC(c1nnnn1Cc1ccco1)N(CCc1ccccc1)Cc1cc2cccc(C)c2[nH]c1=O (centres undefined)
CCC(C)(C)n1nnnc1C(c1cccs1)N1CCN(c2nc3ccccc3s2)CC1 (centres undefined)
Cc1cccc(NC(=O)CN2CCCN(S(=O)(=O)c3ccc(Br)s3)CC2)c1
CCOC(=O)[C@@H]1[C@H]2COc3ccc(Br)cc3[C@H]2N2C(=O)N(c3ccc(Cl)cc3)C(=O)[C@@]12C
O=C(Nc1ccc2c(c1)CCC2)c1cccc(S(=O)(=O)Nc2ccccc2Cl)c1
COC(=O)C1=C(Nc2ccc(C)cc2)C=C(C)C(C(=O)OC)C1c1ccc(F)cc1 (centres undefined)
Cc1ccc(S(=O)(=O)N2CCN(C(=O)COC(=O)c3c(C)cc(C)cc3C)CC2)c(C)c1
O=C(Nc1ccc(S(=O)(=O)N2CCCCC2)cc1)C1CCN(C(=O)c2ccc(F)cc2)CC1
O=C1CC(c2ccccc2)=NN1c1ccc([N+](=O)[O-])cc1
COc1ccc(C(=O)NN2C(=O)C3C(c4ccccc4)C=CC(c4ccccc4)C3C2=O)cc1 (centres undefined)
CCn1cnc2scc(-c3ccc(C)c(C)c3)c2c1=O
CN(CCOc1ccccc1)C(=O)c1cc(COc2c(F)cccc2F)on1
O=C(Nn1c(SCc2ccc([N+](=O)[O-])cc2)nc2ccccc2c1=O)c1ccc(F)cc1
COc1ccc(C(CCN(Cc2ccc(OC)c(OC)c2)C(=O)CCl)c2ccccc2)cc1 (centres undefined)
O=C(Nc1ccc(Oc2ccccc2)cc1)c1ccco1
C=CCc1cc(S(=O)(=O)c2ccc(O)c(CC=C)c2)ccc1O
Cc1ccc(CN2CCN(/N=C/c3ccco3)CC2)c(C)c1
C/C(=N\NC(=S)Nc1ccc(C)cc1)c1cc2ccccc2o1
Cc1ccc(C(=O)c2c(NC(=O)c3ccccc3)sc(C)c2C)cc1
Cc1ccc(N2CCN(S(=O)(=O)c3ccc(F)cc3)CC2)c(C)c1
O=C(Nc1nnc(SCc2ccc(Cl)cc2Cl)s1)C1COc2ccccc2O1 (centres undefined)
O=C(CSCc1ccc(Br)cc1)Nc1ccc(S(=O)(=O)N2CCCCCC2)cc1
CC1=NN(c2cccc(Cl)c2)C(=O)C12CC(C)=C(C)CS2 (centres undefined)
COc1ccc(C(=O)Nc2ccccc2C(=O)N/N=C/c2ccccc2OC)cc1
COc1ccc(Nc2ncnc3sc(-c4ccccc4)cc23)c(OC)c1
Cc1cccc2cc(CN(Cc3nnnn3Cc3ccccc3)C3CCCC3)c(=O)[nH]c12
Cc1ncoc1C(=O)N1CCCC(C(=O)c2ccc3c4c(cccc24)CC3)C1 (centres undefined)
Cc1cccc(NC(=O)N(Cc2cc3cc(C)cc(C)c3[nH]c2=O)CC2COCCO2)c1 (centres undefined)
Oc1ccc(/C=N/Nc2nc(-c3ccccc3F)nc3ccccc23)c(O)c1
O=C(/C=C/NNC(=O)c1cccc(Br)c1)c1ccccc1
CCCC1=Nc2cc(C(=O)NCc3ccco3)ccc2Sc2ccccc21
O=[N+]([O-])c1ccc(N2CCN(CC(O)COc3ccccc3)CC2)cc1 (centres undefined)
O=C(NCc1ccco1)c1ccc(NS(=O)(=O)c2cccc([N+](=O)[O-])c2)cc1
CN(CCC(=O)Nc1cc(S(=O)(=O)N(C)C)ccc1Cl)CC(=O)Nc1ccc(F)cc1
COc1cccc(COC(=O)C2CCN(S(=O)(=O)c3ccc(Cl)cc3)CC2)c1OC
COc1ccccc1/C=C/C=N/n1c(-c2ccc(Cl)cc2Cl)n[nH]c1=S
Cc1ccc(C(=O)/C=C/c2c(C)nn(-c3ccccc3)c2Cl)cc1
O=C(NCCCc1ccccc1)c1cc(COc2c(F)cccc2F)on1
O=C(COC(=O)c1c2c(nc3ccccc13)CCCC2)c1ccc(Br)s1
COC(=O)c1cc(NC2c3ccccc3C(=O)N2c2ccc(Cl)cn2)cc(C(=O)OC)c1 (centres undefined)
CCC1=NN(C(=O)Cc2ccc([N+](=O)[O-])cc2)C(O)(c2ccc(Br)cc2)C1 (centres undefined)
Fc1ccc(Cn2nnnc2C(c2cccs2)N2CCCCCC2)cc1 (centres undefined)
CCCC(=O)n1nc(NCc2ccc(OC)cc2)nc1NCc1ccc(OC)cc1
COc1ccc(C(C)=O)cc1COc1ccc(Cl)c(C)c1
CCN(CC)S(=O)(=O)c1ccc(N(C)Cc2ccc(C(F)(F)F)cc2)nc1
CCC/C=C(\CCC)C(NC(=O)Cc1ccccc1)c1ccc(C(=O)OC)cc1 (centres undefined)
COc1ccc(-c2nc(CCNC(=O)c3ccc(Br)o3)cs2)cc1
COc1ccccc1N1CCN(c2ncnc3sc(C)c(-c4ccccc4)c23)CC1
CCCCOC(=O)CCCc1ccc([N+](=O)[O-])cc1[N+](=O)[O-]
COc1ccc(C2Nc3ccccc3C(=O)N2Cc2ccccc2)cc1Cn1nnc2ccccc21 (centres undefined)
COc1cccc(COc2ccc(N(C)S(=O)(=O)c3ccccc3)cc2)c1
Cc1csc(Nc2ccc(Cl)cc2)[n+]1-c1ccc(Cl)cc1
COC(=O)c1sc(-c2ccc(C(C)(C)C)cc2)cc1NC(=O)/C=C/C(=O)O
Cc1ccccc1CSc1nnc(CCCCCNC(=O)OC(C)(C)C)o1
O=C(CC(NC(=O)c1ccccc1)c1ccccc1)Nc1ccc(F)c(F)c1 (centres undefined)
O=C(Nc1ccccc1[N+](=O)[O-])C1C(c2ccccc2)=C1c1ccccc1
Brc1ccc(C2CC(c3ccccc3)=Nc3ccccc3N2)cc1 (centres undefined)
O=C(COC(=O)c1ccccc1)Nc1ccccc1Sc1ccccc1
Cc1cccc(N2CCN(C(=O)c3cccc(S(=O)(=O)N4CCc5ccccc5C4)c3)CC2C)c1 (centres undefined)
COc1ccc(OC)c(-c2csc(-c3cccs3)n2)c1
C=CCN(N=Nc1cccc([N+](=O)[O-])c1)c1cccc([N+](=O)[O-])c1
CC(C)C(=O)Nc1cccc(NC(=S)NC(=O)C(c2ccccc2)c2ccccc2)c1
Cc1ccc(CN(N=Nc2nonc2N)c2nonc2N)c(C)c1
COc1ccc(C2CC(c3cccs3)=Nc3ccccc3S2)cc1OC (centres undefined)
COc1ccc(C2CC(c3cccs3)=NN2c2ccccc2)cc1 (centres undefined)
COC(=O)Cn1cnc2scc(-c3ccc(C)c(C)c3)c2c1=O
O=C(NC1Cc2ccccc2C1)c1cc(COc2cccc(C(F)(F)F)c2)on1
CC(C)N(C(=O)CSc1nc(COc2ccccc2)nc2ccccc12)C(C)C
O=C(COC(=O)/C(=C/c1cccs1)c1cccs1)NCc1ccccc1Cl
CCCCn1ccnc1C(=O)c1cccc(S(=O)(=O)N2c3ccccc3CC2C)c1 (centres undefined)
CCOc1ccccc1NC(=O)C12CC3CC(C1)CC(c1ccc(C)cc1)(C3)C2
O=C(Nc1ccc(Cl)c(Cl)c1)N1CC=C(c2ccccc2)CC1
COc1ccccc1C(c1nnnn1C(C)(C)C)N1CCN(Cc2ccccc2)CC1 (centres undefined)
CCOC(=O)c1c(NC(=O)CSc2cn(CC)c3ccccc23)sc2c1CCC2
O=C(C[C@H]1C(=O)N(c2ccc(F)c(F)c2)C[C@@H]1Cc1ccccc1)Nc1ccccc1
CCCN1C(=O)C(Cc2nc3ccccc3c(=O)n2-c2ccccc2)c2cc(C)ccc21 (centres undefined)
CC(C)(C)SCCSC1=CC(=O)CC(c2ccccc2)C1 (centres undefined)
COc1cc(Cl)ccc1OCc1cc(C(=O)N2CC[C@@H]3CCCC[C@H]3C2)no1
CCOC(=O)Cc1cc(=O)[nH]c(=O)[nH]1
COCCNc1cc(-c2ccccc2)nc2cc(-c3cccc(F)c3)nn12
CC1=C/C(=N\OS(=O)(=O)c2ccccc2)C=CC1=O
O=C(Cc1ccccc1)n1nc(-c2ccccc2)nc1NCc1ccco1
CCCOc1ccc2c3c(c(=O)oc2c1OCCC)CCC3
COc1ccc2c(c1)C(c1cccs1)=NNC(c1cccnc1)=N2
CCc1nnc(NS(=O)(=O)c2ccc(NC(=S)NC(=O)/C=C/c3cccs3)cc2)s1

inhibition, active:
O=C(CNCCC1=CCCCC1)Nc1ccccc1N1CCCCCC1 34.5%
CCCCCC(O)c1cccc(OCc2ccc3ccccc3n2)c1 (centres undefined) 70.5%
CC1(C)CC(N2CCN(C(c3ccccc3)c3ccccc3)CC2)=CC(=[N+]2CCCCC2)C1 65%
COc1ccc(CCNC(=O)c2ccccc2OCc2ccccc2)cc1 54.5%
N#Cc1nc(Cc2cccc3ccccc23)oc1NCc1ccc2c(c1)OCO2 51%
